This is a sample that favours compounds with a hit; in the whole collection about 2.8% have one here.
pPAFAH inh – inhibitors of human plasma PAF acetylhydrolase (pPAFAH). AID 463082. Q13093. inhibition, % at 3.39 µM. recombinant pPAFAH, FP-rhodamine probe fluorescence polarization. 330,000 tested, 1.5% active;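 active = inhibition above the mean inhibition across the screen plus 3 SD, cut at about 25% in these data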;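 note: inhibitors block binding of the rhodamine activity-based probe so polarization drops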
Target sequence (Q13093 whole entry, looked up): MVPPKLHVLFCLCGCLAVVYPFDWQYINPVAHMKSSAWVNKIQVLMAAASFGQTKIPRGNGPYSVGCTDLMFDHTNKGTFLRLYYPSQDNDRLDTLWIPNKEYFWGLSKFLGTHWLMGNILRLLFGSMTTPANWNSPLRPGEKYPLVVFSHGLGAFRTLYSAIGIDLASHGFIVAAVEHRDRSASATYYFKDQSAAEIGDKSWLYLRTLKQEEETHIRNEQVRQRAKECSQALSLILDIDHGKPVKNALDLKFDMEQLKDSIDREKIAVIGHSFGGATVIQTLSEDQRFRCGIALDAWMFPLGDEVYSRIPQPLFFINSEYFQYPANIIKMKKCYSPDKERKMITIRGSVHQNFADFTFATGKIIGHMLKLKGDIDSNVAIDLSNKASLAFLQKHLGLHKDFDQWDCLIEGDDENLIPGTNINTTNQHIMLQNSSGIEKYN
PAFAH2 FP inh – inhibitors of human PAFAH2 | inhibition, % at 3.39 µM | Q99487 | 340,000 tested, 0.99% active | recombinant PAFAH2, FP-rhodamine activity probe, fluorescence polarization;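 active = inhibition above the mean over all tested compounds plus 3 SD, cut at about 30% in these data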;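 note: inhibitors block probe labeling of enzyme so polarization drops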
PAFAH1B2 inh – PAFAH1B2 (human) inhibition | P68402 | recombinant PAFAH1B2, FP-rhodamine activity probe, fluorescence polarization | inhibition, % at 3.39 µM | 340,000 tested, 1.2% active | AID 492953;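 active = inhibition above the mean of all tested compounds plus 3 SD, cut at about 24% in these data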
DAGLB inh – diacylglycerol lipase beta (human) inhibition; 340,000 tested, 0.059% active; Q8NCG7; HEK293T DAGLB membrane lysate, EnzChek fluorogenic substrate; AID 504411; inhibition, % at 5.17 µM; in the data active = inhibition above about 34%
PAFAH1B3 inh – inhibitors of human PAFAH1B3; 340,000 tested, 0.28% active; recombinant PAFAH1B3, FP-rhodamine probe, fluorescence polarization; Q15102; AID 492972; inhibition, % at 3.39 µM;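 active = inhibition above the screen-wide average of all tested compounds plus 3 SD, cut at about 25% in these data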
HTRA1 inhibitor – HTRA1 (human) protease inhibition; Q92743; recombinant HTRA1, FP-rhodamine activity-based probe, fluorescence polarization; inhibition, % at 5.96 µM; 340,000 tested, 0.5% active; in the data active = inhibition above about 36%
Numbers stand for hits.

Screening CC(=O)C[C@H](O)CC(=O)[C@H]1OC(=O)CCCCCc2ccccc21 returned pPAFAH inh inactive, PAFAH2 FP inh inactive, PAFAH1B2 inh inactive, DAGLB inh inactive, PAFAH1B3 inh inactive and HTRA1 inhibitor inactive.
`CCOc1ccc(N2CC(C(=O)OCC(=O)NCc3ccccc3)CC2=O)cc1` (stereo not drawn) gave pPAFAH inh 26.8, PAFAH2 FP inh inactive, PAFAH1B2 inh inactive, DAGLB inh inactive, PAFAH1B3 inh inactive and HTRA1 inhibitor inactive.
`COc1ccc(CNc2ncnc3c2[nH]c2ccccc23)cc1` gave pPAFAH inh inactive.
For CC(OC(=O)c1ccc(-c2ccc([N+](=O)[O-])cc2)o1)C(=O)NC(N)=O (stereo not drawn) the results were pPAFAH inh inactive, PAFAH2 FP inh inactive, PAFAH1B2 inh inactive, DAGLB inh inactive, PAFAH1B3 inh inactive and HTRA1 inhibitor inactive.
For C[C@@H]1CNC(=O)c2c(C(=O)NCC(=O)OC(C)(C)C)ncn21 the results were DAGLB inh inactive and HTRA1 inhibitor inactive.
Nc1cc(C(=O)O)ccc1Nc1ccccc1 was read as pPAFAH inh 27, PAFAH2 FP inh inactive, PAFAH1B2 inh inactive, DAGLB inh inactive, PAFAH1B3 inh inactive and HTRA1 inhibitor inactive.
`COc1ccc(C(=O)Nc2ccc(C(=O)N3CCCCC3C)cc2)c(OC)c1OC` (stereo not drawn) gave pPAFAH inh inactive, PAFAH2 FP inh inactive, PAFAH1B2 inh inactive, DAGLB inh inactive, PAFAH1B3 inh inactive and HTRA1 inhibitor inactive.
For Cc1cccc(N2CCN(C(=O)c3ccc(S(=O)(=O)N(C)c4ccccc4)cc3)CC2)c1C the results were pPAFAH inh inactive, PAFAH2 FP inh inactive, PAFAH1B2 inh inactive, DAGLB inh inactive, PAFAH1B3 inh inactive and HTRA1 inhibitor inactive.
COc1cc2cc(CN(Cc3nnnn3Cc3ccco3)C3CCCCC3)c(=O)[nH]c2cc1OC was read as pPAFAH inh 26, PAFAH2 FP inh inactive, PAFAH1B2 inh inactive, DAGLB inh inactive, PAFAH1B3 inh inactive and HTRA1 inhibitor inactive.
Screening CNC(=O)COC(=O)c1cc(-c2ccco2)nc2ccccc12 returned pPAFAH inh 25, PAFAH2 FP inh inactive, PAFAH1B2 inh inactive, DAGLB inh inactive, PAFAH1B3 inh inactive and HTRA1 inhibitor inactive.
O=C(COC(=O)c1ccc(F)c(S(=O)(=O)N2CCOCC2)c1)c1ccccc1 was read as pPAFAH inh inactive, PAFAH2 FP inh inactive, PAFAH1B2 inh inactive, DAGLB inh inactive, PAFAH1B3 inh inactive and HTRA1 inhibitor inactive.
`CCNC(=O)OCc1cn(-c2ccc(Cl)cc2)nn1` gave pPAFAH inh inactive, PAFAH2 FP inh inactive, PAFAH1B2 inh inactive, DAGLB inh inactive, PAFAH1B3 inh inactive and HTRA1 inhibitor inactive.
Screening COc1ccc(OC)c(NC(=O)COC(=O)CCC2CCCC2)c1 returned pPAFAH inh 33, PAFAH2 FP inh inactive, PAFAH1B2 inh inactive, DAGLB inh inactive, PAFAH1B3 inh inactive and HTRA1 inhibitor inactive.
For NC(=O)COC(=O)CC12CC3CC(CC(C3)C1)C2 the results were pPAFAH inh inactive, PAFAH2 FP inh inactive, PAFAH1B2 inh inactive, DAGLB inh inactive, PAFAH1B3 inh inactive and HTRA1 inhibitor inactive.
For CC(C)CNC(=O)c1cccc(NC(=O)COc2ccc([N+](=O)[O-])cc2)c1 the results were pPAFAH inh inactive, PAFAH2 FP inh inactive, PAFAH1B2 inh inactive, DAGLB inh inactive, PAFAH1B3 inh inactive and HTRA1 inhibitor inactive.
Cc1cc(OCC(=O)OCC(=O)Nc2cc(S(=O)(=O)N3CCOCC3)ccc2Cl)ccc1Cl was read as pPAFAH inh inactive, PAFAH2 FP inh inactive, PAFAH1B2 inh inactive, DAGLB inh inactive, PAFAH1B3 inh inactive and HTRA1 inhibitor inactive.
`C/C(=N\OCC(=O)OC(C)C(=O)Nc1ccc(C(N)=O)cc1)c1ccc2c(c1)OCO2` (stereo not drawn) gave pPAFAH inh inactive, PAFAH2 FP inh inactive, PAFAH1B2 inh inactive, DAGLB inh inactive, PAFAH1B3 inh inactive and HTRA1 inhibitor inactive.
For COc1ccc2ccc3c(c2c1)N=C[C@]1(O3)N(C)c2ccccc2C1(C)C the results were pPAFAH inh 33, PAFAH2 FP inh inactive, PAFAH1B2 inh inactive, DAGLB inh inactive, PAFAH1B3 inh inactive and HTRA1 inhibitor inactive.
For NNC(=O)c1cc(NS(=O)(=O)c2cccs2)cc(NS(=O)(=O)c2cccs2)c1 the results were pPAFAH inh 29, PAFAH2 FP inh inactive, PAFAH1B2 inh inactive, DAGLB inh inactive, PAFAH1B3 inh inactive and HTRA1 inhibitor inactive.
Screening COC(=O)CCC/C=C1/SCC(NC(=O)c2ccccc2)C1=O (stereo not drawn) returned pPAFAH inh 26, PAFAH2 FP inh inactive, PAFAH1B2 inh inactive, DAGLB inh inactive, PAFAH1B3 inh inactive and HTRA1 inhibitor inactive.
